Bioassay records as filed in PubChem BioAssay.
Sampled rows, rich in hits. Any-hit rate of the full collection: about 21%.
MRP-1 activ = activates MRP-1 | H69AR cells + doxorubicin, viability rescue, CellTiter-Glo | hit rate 0.61% among 140,000 | viability increase, % at 10 µM | AID 799;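 active = viability gain under doxorubicin at or above a set limit, the compound median plus 3 SD, cut at about 4.7% in these data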;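 note: MRP-1 overexpressing cells given doxorubicin 25 µM after compound pretreatment; 18-22 h compound pretreatment then 72 h with doxorubicin before readout; 0% = doxorubicin-only wells and 100% = vehicle-treated cells without doxorubicin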
CYP2C9 inh = blocks human cytochrome P450 2C9. P11712. hit rate 20% among 96,000. CYP2C9 Supersomes, luciferin-H conversion, luminescence. inhibition, % at 5 µM;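 active = blocking of liver enzyme CYP2C9 beyond about 50% at 5 µM, limit read from the data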
Target sequence (P11712 whole entry, looked up): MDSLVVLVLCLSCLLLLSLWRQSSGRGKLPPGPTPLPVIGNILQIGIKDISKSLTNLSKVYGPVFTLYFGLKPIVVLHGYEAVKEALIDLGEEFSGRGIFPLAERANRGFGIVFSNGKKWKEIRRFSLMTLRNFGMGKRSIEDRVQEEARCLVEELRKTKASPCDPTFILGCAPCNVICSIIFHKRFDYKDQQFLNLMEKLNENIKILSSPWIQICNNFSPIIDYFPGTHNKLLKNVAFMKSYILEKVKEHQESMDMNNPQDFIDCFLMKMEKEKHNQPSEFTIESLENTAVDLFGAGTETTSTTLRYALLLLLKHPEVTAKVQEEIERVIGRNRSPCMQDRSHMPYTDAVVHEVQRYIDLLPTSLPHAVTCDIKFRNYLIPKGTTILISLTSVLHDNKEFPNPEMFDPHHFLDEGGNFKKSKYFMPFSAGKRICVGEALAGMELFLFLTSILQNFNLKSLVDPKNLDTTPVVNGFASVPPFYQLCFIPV
CYP2C19 act = activators of human cytochrome P450 2C19 | recombinant CYP2C19, luciferin-H EGE luminescence; stronger effect = higher value; 0 = fully inhibited enzyme, 1 = untreated enzyme | P33261 | activation factor at 5 µM | 96,000 tested, under 10 active;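 active = activation factor of at least 2 at 5 µM in the primary screen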;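 note: 0 = wells with 2.5 mM tranylcypromine and 1 = vehicle-only wells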
CYP2C9 activ = activators of human CYP2C9; recombinant CYP2C9, luciferin-H conversion, luminescence; stronger effect = higher value; factor 1 = untreated enzyme, 0 = blocked; activation factor at 5 µM; hit rate 1.4% among 96,000; AID 1024;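 active = activation factor of 2 or more for CYP2C9 at a 5 µM dose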;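 note: 0 = sulfaphenazole-blocked wells and 1 = vehicle-only wells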
MRP reversal = reverses drug resistance mediated by MRP; H69AR cells + 2 uM doxorubicin, CellTiter-Glo, 72 h; hit rate 0.04% among 85,000; differential viability (reversal), % at 10 µM;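 active = viability drop by adding the cancer drug above about 55%, with treated viability meeting a 40% cutoff, limit read from the data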;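 note: viability without doxorubicin minus viability with 2 µM doxorubicin for each compound; larger differential means the compound sensitizes cells more to doxorubicin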
CYP2C19 inhib = inhibitors of human CYP2C19; inhibition, % at 5 µM; hit rate 21% among 96,000; P33261; CYP2C19 Supersomes, luciferin-H EGE luminescence, 30 min; AID 778;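 active = CYP2C19 inhibition above a set limit at 5 µM in the primary screen, cut at about 50% in these data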;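 note: plate controls were negative control wells for no effect and 2.5 mM tranylcypromine positive control for full effect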
An asterisk follows results filed as active; nt = no result shown.

SMILES | MRP-1 activ | CYP2C9 inh | CYP2C19 act | CYP2C9 activ | MRP reversal | CYP2C19 inhib
O=C1CC(c2ccccc2)CC(O)=C1C=NC1CCCC1 (stereo not drawn) | -0.7 | 16.3 | 0.2 | 0.8 | nt | 79.0*
CCOC(=O)C1C(=O)NC(SCC(=O)OC)=C(C#N)C1c1ccccc1OCC (stereo not drawn) | -0.8 | 27.0 | 0.3 | 0.7 | 6.1 | 67.5*
O=C(NNC(=O)c1ccccc1-n1cccc1)c1ccc(Cl)c(Cl)c1 | -0.3 | -49.2 | 0.5 | 1.5 | nt | 50.4*
O=C(Nc1cc(Oc2ccc(Cl)cc2)cc([N+](=O)[O-])c1)c1ccco1 | -0.6 | nt | nt | nt | nt | nt
COC(=O)C1=C(C)N(Cc2ccc(C)cc2)C(=O)/C1=C\c1cc(OC)c(OC)c(OC)c1 | -4.9 | nt | nt | nt | nt | nt
O=C(Cn1c(=O)oc2cc(S(=O)(=O)NCc3ccccc3)ccc21)NCc1ccco1 | -3.3 | 61.1* | 1 | 0.4 | 9.9 | 1.6
Cc1cnn(C(=O)c2ccccc2Br)c1 | -0.7 | -8.0 | 0.7 | 1.1 | 11.3 | 30.4
N#C/C(=C/c1ccc(Sc2nc3ccccc3[nH]2)o1)c1ccccc1F | -1.9 | 90.2* | 0.1 | 0.1 | -14.7 | 94.6*
CCc1cc2c(SCC(=O)c3ccccc3)ncnc2s1 | 3.7 | nt | nt | nt | 20.1 | nt
O=C(OC1CCOC1=O)c1cc(-c2ccccc2)nc2ccccc12 (stereo not drawn) | -0.4 | 88.3* | 0.5 | 0.1 | nt | 48.7
NC(=O)Cn1c(=O)n(C2CCCCC2)c(=O)c2c3c(sc21)CCCCC3 | -3.1 | nt | nt | nt | nt | nt
CCOC(=O)N1CCN(C(=S)Nc2ccc3nc(N4CCN(CC)CC4)cc(C)c3c2)CC1 | -3.8 | nt | nt | nt | nt | nt
CCCN(CCC)C(=O)Cn1c2ccccc2c2nc(=O)cc(C)n21 | -4.2 | -8.8 | 1 | 1.1 | nt | 3.5
CCOc1cc(CNc2ccc3c(c2)CCC3)ccc1OC | -1.1 | 23.4 | 0.4 | 0.8 | 10.3 | 55.8*
Cc1cccc(OCC(=O)N(C)CCc2ccccn2)c1 | -0.5 | 12.6 | 0.3 | 0.9 | 3.8 | 67.6*
Cc1ccccc1-c1cc(C(=O)n2cccn2)c2cc(Cl)ccc2n1 | -2.9 | 15.1 | 0.4 | 0.8 | nt | 62.0*
O=C(CCCc1ccccc1)NCc1cccnc1 | -1.7 | 38.2 | 0.1 | 0.6 | 0.3 | 91.1*
Cc1ccc(NC(=O)c2ccnc(C(C)(C)C)c2)cc1 | -0.9 | nt | nt | nt | -10.9 | nt
CCN1C(=O)c2cccc3c(NC(=O)c4ccc(S(=O)(=O)N5CCOCC5)cc4)ccc1c23 | -2.5 | 73.7* | 0.6 | 0.3 | -5.4 | 38.4
CN(C)c1ccc(P(=O)(OCc2ccccc2)C(O)c2cccnc2)cc1 (stereo not drawn) | -0.6 | 58.2* | 0.5 | 0.4 | -11.0 | 48.3
COc1cccc(-c2nc(-c3ccccn3)no2)c1OC | -1.0 | 38.1 | 0.1 | 0.6 | -3.2 | 90.5*
Cc1ccc2nc(Cl)c(/C=N/NC(=O)[C@H]3C[C@@H]3c3ccccc3)cc2c1 | -4.8 | nt | nt | nt | nt | nt
COc1ccc(NC(=O)CSc2nc(-c3ccncc3)nn2CC(=O)N2CCCC2)cc1 | -0.3 | 83.4* | 0.1 | 0.2 | -2.5 | 92.1*
Nc1nnc(SCc2ccc(F)cc2Cl)s1 | -1.8 | 11.2 | 0.1 | 0.9 | 8.1 | 90.8*
CCOC(=O)C1=C(C)NC2=C(C(=O)CC(C)(C)C2)C1c1cccc(C)n1 (stereo not drawn) | -4.2 | 16.5 | 0.5 | 0.8 | -14.3 | 54.7*
SMILES | MRP-1 activ | CYP2C9 inh | CYP2C19 act | CYP2C9 activ | MRP reversal | CYP2C19 inhib
COc1cc(C(=O)NC2=NCCS2)ccc1OCc1c(C)noc1C | -4.1 | 60.0* | 0.5 | 0.4 | -2.0 | 45.9
C=CCNC(=O)c1c(Cl)nc(C)c([N+](=O)[O-])c1C | -1.9 | nt | nt | nt | nt | nt
Cc1ccc(CNC(=O)CSc2c3c(nc4ccc(Cl)cc24)CCCC3)o1 | -4.9 | 61.0* | 0.6 | 0.4 | -8.4 | 35.5
O=C(Nc1ccc(Cl)cn1)c1ccc(COCC(F)(F)C(F)F)o1 | 0.4 | 22.0 | 0.3 | 0.8 | -3.5 | 71.9*
COc1ccc(NC(=O)CSc2nnc(-c3ccoc3C)n2CCc2ccccc2)cc1 | 0.0 | 89.2* | 0.1 | 0.1 | -6.5 | 87.9*
CCn1cc([N+](=O)[O-])c(C(=O)N2N=C3/C(=C/c4cccs4)CCCC3C2c2cccs2)n1 (stereo not drawn) | -2.9 | nt | nt | nt | -23.5 | nt
Cc1ccc(Nc2nc(N)nc(CN3CCc4ccccc4C3)n2)cc1 | -0.3 | 51.7* | 0.4 | 0.5 | -12.7 | 55.0*
COc1ccc(N(CC(=O)Nc2ccccc2C(=O)NCc2ccco2)S(C)(=O)=O)cc1 | -0.8 | 84.5* | 0.6 | 0.2 | 35.8 | 36.1
COc1ccc(C(=S)N2CCN(C)CC2)cc1Br | -1.5 | -247.2 | 0.5 | 3.5* | 14.2 | 50.9*
CCCCC(=O)Nc1ccc(C(=O)NN2C(=O)c3ccccc3C2=O)cc1 | -2.3 | 29.2 | 0.9 | 0.7 | nt | 6.1
CCN(CC)S(=O)(=O)c1ccc(/C=C/C(=O)OCC(=O)Nc2ccc(S(N)(=O)=O)cc2)cc1 | -3.1 | nt | nt | nt | nt | nt
COc1ccc(C2(C(=O)NCCCN3CCOCC3)CCOCC2)cc1 | 0.0 | -3.0 | 1 | 1 | 13.5 | 3.4
CN(C1CCCCC1)S(=O)(=O)Cc1ccccc1 | 0.7 | 16.1 | 0.5 | 0.8 | 15.5 | 53.9*
CCOC(=O)Cc1csc(SCC(=O)Nc2cc(Cl)ccc2Oc2ccccc2)n1 | -2.6 | 93.6* | 0.1 | 0.1 | -23.6 | 91.3*
Cc1ccccc1CN1CCN(Cc2ccccc2C(F)(F)F)CC1 | -3.0 | 31.2 | 0.1 | 0.7 | nt | 90.7*
CSc1ccccc1NC(=O)c1ccco1 | -0.6 | 2.5 | 1 | 1 | -7.0 | -4.4
CCN1C(=O)c2cccc3c(S(=O)(=O)NCCc4c[nH]c5ccccc45)ccc1c23 | -1.9 | 83.8* | 0.4 | 0.2 | nt | 63.0*
O=C(CN(Cc1ccco1)C(=O)CNS(=O)(=O)c1ccccc1)NC1CCCCC1 | -0.8 | 11.5 | 0.7 | 0.9 | 3.7 | 30.1
CCCCNCCCOc1cccc(Cl)c1Cl | -0.7 | -26.1 | 0.7 | 1.3 | 12.4 | 27.2
COc1ccc(NS(=O)(=O)c2cc(C)ccc2NC(=O)c2cc(C)oc2C)cc1 | -4.0 | 23.7 | 0.3 | 0.8 | -35.6 | 71.1*
CCOC(=O)C1=C(c2ccccc2)N=C2SCC(=O)N2C1c1ccc2c(c1)OCO2 (stereo not drawn) | 1.0 | -3.7 | 0.9 | 1 | 9.6 | 10.4
Cc1cc(N=Cc2c(O)ccc3cc(Br)ccc23)no1 | -0.3 | nt | nt | nt | nt | nt
COc1cc(-c2nnc(CSc3nc4ccccc4s3)o2)cc(OC)c1OC | -3.0 | 65.4* | 0.5 | 0.3 | -13.2 | 52.8*
Cc1cc(C)n2cc(CSc3nnnn3-c3ccccc3)nc2n1 | -0.8 | -20.4 | 1 | 1.2 | 4.7 | 3.5
C=CCn1c(=NC(=O)c2ccco2)sc2cc(C(=O)OCC)ccc21 | -5.6 | nt | nt | nt | nt | nt
C=CCN(C(=O)Cn1c(C(=O)OC)cc2oc(C)cc21)c1ccccc1 | -1.7 | 47.8 | 0.1 | 0.5 | 8.5 | 92.3*
